# Reference: PubChem BioAssay (NCATS)
# Values joined by “and” are separate entries in the source; they are usually repeats but may differ in a detail not shown here. Equal entries are not always repeated. Records with an inconclusive call do not appear. Active and inactive are the calls of the source. Calls come from the whole dose curve; as a rule, active = well fitted cell-killing curve with a large enough effect; inconclusive = small, poorly fitted or top-dose-only effect, or effect the other way; inactive = no such curve, though single readings can be large or run the other way.
# Assay: Viability qHTS for spleen associated tyrosine kinase inhibitor (SYKi) drug resistant MV4-11 cells (AID 1963824); note: nearly all actives have a fitted effect of over 35% in size
# Details: SYKi-resistant MV4-11 viability, CellTiter-Glo, 72 h; series mostly up to 45 µM
# In short: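 SYK-inhibitor-resistant MV4-11 AML cells were seeded at 500 per well onto compound and cultured 72 hours (37 °C, 5% CO2). CellTiter-Glo was then added, and after 10 min at room temperature, luminescence gave viability.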
# Potency is the fitted concentration of half-maximal effect.
row,SMILES,Potency
1,CCNC(=O)CCC/C=C\C[C@@H]1[C@@H](/C=C/C(O)CCc2ccccc2)[C@@H](O)C[C@@H]1O (some centres undefined),14.8 µM (active)
2,COc1cc2c(cc1OC)CN(C(=O)[C@H](C)N[C@@H](CCc1ccccc1)C(=O)O)[C@H](C(=O)O)C2,inactive
3,CN(C)C/C=C/C(=O)Nc1ccc(C(=O)N2CCC[C@@H](Nc3ncc(Cl)c(-c4c[nH]c5ccccc45)n3)C2)cc1,0.0934 µM (active)
4,CC(Nc1ncnc2nc[nH]c12)c1cc2cccc(Cl)c2c(=O)n1-c1ccccc1 (centres undefined),2.59 µM (active)
5,NC1CCN(c2cccc(Cl)n2)CC1,inactive
6,CO[C@H]1/C=C/O[C@@]2(C)Oc3c(C)c(O)c4c(O)c(c5c(nc6cc(C)ccn65)c4c3C2=O)NC(=O)/C(C)=C\C=C\[C@H](C)[C@H](O)[C@@H](C)[C@@H](O)[C@@H](C)[C@H](OC(C)=O)[C@@H]1C,14.8 µM (active)
7,CC[C@@]1(O)C(=O)OCc2c1cc1n(c2=O)Cc2c-1nc1cc(F)c(C)c3c1c2[C@@H](N)CC3,0.0042 µM (active)
8,NCCCC[C@H](NC(=O)[C@@H](NC(=O)[C@H](Cc1c[nH]c2ccccc12)NC(=O)[C@H](CCCCN)NC(=O)[C@H](CCCCN)NC(=O)[C@H](Cc1c[nH]c2ccccc12)NC(=O)[C@H](Cc1c[nH]c2ccccc12)NC(=O)[C@H](CCCCN)NC(=O)[C@@H](N)CCCCN)C(c1ccccc1)c1ccccc1)C(N)=O,10.5 µM (active)
9,O=C(NC[C@H](O)CN1CCc2ccccc2C1)c1ccnc(NC2CCC2)c1,6.61 µM (active)
10,CCOC(=O)NNc1nncc2ccccc12,inactive
11,CC(C)(O)C1CCC(Nc2ccc3ncc(-c4cccc(C(F)(F)F)c4)n3n2)CC1 (centres undefined),1.32 µM (active)
12,CC1CC(OC(=O)c2ccccc2O)CC(C)(C)C1 (centres undefined),inactive
13,C=CC(=O)Nc1cccc(Oc2nc(Nc3ccc(N4CCN(C)CC4)cc3)nc3ccsc23)c1,3.32 µM (active)
14,CC(/C=C1\SC(=S)N(CC(=O)O)C1=O)=C\c1ccccc1,inactive
15,Cc1ccc(NC(=O)NCc2ccc3c(c2)CN(C2CCC(=O)NC2=O)C3=O)cc1Cl (centres undefined),0.0013 µM (active)
16,O=C(NO)c1ccc(C2=Nc3ccccc3Oc3ccccc32)cc1,2.95 µM (active)
17,CCN(CC)CCSC(=O)C(c1ccccc1)c1ccccc1,inactive

row,SMILES,Potency
1,C=CC(=O)Nc1cc(Nc2nccc(-c3cn(C)c4ccccc34)n2)c(OC)cc1N(C)CCN(C)C,0.934 µM (active)
2,c1cnc(N2CCN(Cc3ccc4c(c3)OCO4)CC2)nc1,inactive
3,COc1cc(O)cc(O)c1,inactive
4,N#Cc1c(N)nc(N)nc1N[C@H](c1nc2c(F)ccc(Cl)c2c(=O)n1-c1cccnc1)C1CC1,10.5 µM (active)
5,Cc1c(F)ccc(C(=O)Nc2cc([N+](=O)[O-])ccc2N2CCN(C)CC2)c1Cl,2.91 µM (active)
6,CN1CC[C@@H](NC(=O)Nc2ccc(C#N)cc2)C[C@@H]1c1nc2ccccc2[nH]1,18.6 µM (active)
7,CCCC(=O)O[C@]1(C(=O)CC)CC[C@H]2[C@@H]3CCC4=CC(=O)CC[C@]4(C)[C@H]3[C@@H](O)C[C@@]21C,inactive
8,Nc1ccc(S(=O)(=O)NCc2ccccc2)cc1,inactive
9,CC1CCc2c(N3CCC(O)CC3)c(F)cc3c(=O)c(C(=O)O)cn1c23 (centres undefined),inactive
10,CO[C@@H]1[C@@H](O)[C@H](O)[C@@H](n2c3c(Cl)cccc3c3c4c(c5c6cccc(Cl)c6[nH]c5c32)C(=O)NC4=O)O[C@H]1CO,0.742 µM (active)
11,CCN1CCN(Cc2ccc(NC(=O)c3ccc(C)c(/C=C/c4cnc5[nH]ccc5c4OC)c3)cc2C(F)(F)F)CC1,20.6 nM (active) and 83.3 nM (active)
12,C[C@H]1C[C@@H](n2c(Nc3ccc(OC(F)(F)F)cc3)nc3cc(CCC(=O)O)ccc32)CC(C)(C)C1,10.5 µM (active)
13,CCN(c1cc(-c2ccc(CN3CCOCC3)cc2)cc(C(=O)NCc2c(C)cc(C)[nH]c2=O)c1C)C1CCOCC1,20.6 µM (active)
14,CCOC(=O)N[C@@H]1CC[C@@H]2[C@@H](C1)C[C@H]1C(=O)O[C@H](C)[C@H]1[C@H]2/C=C/c1ccc(-c2cccc(F)c2)cn1,13.2 µM (active)
15,CCCCCCCCCCCCCC[N+](C)(C)C,1.33 µM (active)
16,Nc1ccc(C(=O)OCC(O)CO)cc1 (centres undefined),inactive
17,C[C@@H](Nc1cc(F)cc(F)c1)c1cc(C(=O)N(C)C)cc2c(=O)cc(N3CCOCC3)oc12,2.31 µM (active) and 6.61 µM (active)
